Compounds without any hit were thinned out: in the full panel of roughly 79,000, 15% have a hit. Active and inactive are the calls of the source. Rule as the data show it: active = growth inhibition above about 70%; inactive = the rest.
Assay: NCI Yeast Anticancer Drug Screen. Data for the mlh1 rad18 strain (AID 175)
Conditions: S. cerevisiae mlh1 rad18 strain growth inhibition; at 50.0 µM; hits give high values
Protocol: Growth inhibition of yeast strains with defined genetic alterations is measured as a screen for potential anti-cancer activity. Selected strains with alterations in DNA damage repair or cell cycle control were exposed to compounds and growth inhibition was measured relative to vehicle treated controls. The strain used in this assay is mlh1 rad18

SMILES | growth inhibition
Cc1ccc2nc(N/N=C/c3sccc3C)cc(C)c2c1 | -21.4% (inactive)
CCOC(=O)C(F)(F)C(F)(F)C(F)(F)F | 11.8% (inactive)
Nc1nc(-c2ccccc2)cc(-c2cc(-c3ccccc3)nc(N)n2)n1 | 10.3% (inactive)
O=C(/C=C/c1ccccc1)c1ccc(O)cc1O | 2.1% (inactive)
CCOC(=O)CN(C)C#N | -2.15% (inactive)
N#CCCCCN1CCCCC1 | 13.6% (inactive)
CCOC(=O)c1c(C)c2c(n1C)CC/C(=C\N1CCOCC1)C2=O | 15.2% (inactive)
COc1cc(C2CC=CCC2C(=O)O)cc(OC)c1OC (stereo not given) | 0.9% (inactive)
O=C(O)c1cncc(-c2ccccc2)c1 | 26% (inactive)
O=S(=O)(O)c1ccccc1P(c1ccccc1)c1ccccc1 | 14.6% (inactive)
Cc1ccc2c(c1)C1(c3ccccc3)Oc3ccc(C)cc3C(c3ccccc3)(O2)O1 | -7.2% (inactive)
[Cl][Pt+2][Cl].[NH-]CC(C[NH-])(Cc1ccccc1)Cc1ccccc1 | -38.6% (inactive)
O=CC(=O)c1ccc(Br)cc1 | 19.4% (inactive)
CC1=CC(=O)C(C(O)(C(F)(F)F)C(F)(F)F)C(C)(C)C1 (stereo not given) | -6.9% (inactive)
CCCCCCCC(=O)C(C)C | 4.35% (inactive)
CC(C)c1ccc(C(=O)OCCCc2ccccc2)cc1 | 0.8% (inactive)
CNn1c(-c2ccc(C)cc2)n[nH]c1=O | 19.9% (inactive)
COc1ccc(N2C(=O)C3c4[nH]c5ccccc5c4C4CCCCCCCCCCC4C3C2=O)cc1 (stereo not given) | -4.2% (inactive)
O=C1C(O)=CC(=C(c2ccccc2)c2ccccc2)c2cc(Br)ccc21 | 34.1% (inactive)
COC(=O)C1=C(C)C(=O)[C@]23C(CCCC[C@H]12)C(=O)[C@H](C(=O)OC)C3C (stereo not given in full) | 16.1% (inactive)

SMILES | growth inhibition
Cc1[nH]nc(N)c1C(N)=O | 5.85% (inactive)
COc1ccc(-c2ccccc2)cc1NC(C)=O | 16.5% (inactive)
CCOCC(=O)N[C@H]1CCc2cc(OC)c(OC)c(OC)c2-c2ccc(OC)c(=O)cc21 | 4% (inactive)
CC(=O)OCc1cn(S(=O)(=O)c2ccc(C)cc2)cn1 | -51.9% (inactive)
FC1(F)C2(OCCO2)C(F)(F)C12OCCO2 | -4.8% (inactive)
COc1ccc(C2=NN(C(C)=O)c3nc4ccccc4nc3O2)cc1 | -12.6% (inactive)
O=S(=O)(O)C1CC2C(c3ccccc31)N1ON2O1 (stereo not given) | -0.95% (inactive)
C/C(O)=C(\C=N\C(=S)N=Nc1c(O)[nH]c2ccccc12)C(=O)Nc1ccccc1C | 62% (inactive)
CN(C)Cc1cc(O)c(O)c(CN(C)C)c1 | 13.1% (inactive)
COc1cccc(CC2C(=O)N=C(NC(C)=O)N2C)c1OC(C)=O (stereo not given) | -31.2% (inactive)
CNCC(OC(C)C)c1ccc(O)c(O)c1 (stereo not given) | 16.2% (inactive)
CC1(C)OCC(C2OC3OC(C)(C)OC3C2OP(=O)(N2CC2)N2CC2)O1 (stereo not given) | -73.4% (inactive)
CCOc1ccc(/C=C/c2ccc3ccccc3[n+]2C)cc1OCC | 19.7% (inactive)
Cc1ccc2nc(C)cc(NC(=O)c3ccccc3)c2c1 | 24.2% (inactive)
CCCCc1c(O)nc(NCCCC(N)C(=O)O)[nH]c1=O (stereo not given) | -17.8% (inactive)
C=C(C)CS(=O)(=O)Cc1ccccc1 | 7.6% (inactive)
CCC(C)N(C(=O)C(C)Br)C(C)CC (stereo not given) | 5.9% (inactive)
O=C(Oc1ccc([N+](=O)[O-])cc1)C(CSC(c1ccccc1)(c1ccccc1)c1ccccc1)N1C(=O)c2ccccc2C1=O (stereo not given) | 52.8% (inactive)
OC1(CCC2OCCO2)c2ccccc2-c2ccccc21 | 2.85% (inactive)
CC(=O)Nc1cccc(OCOc2ccc([N+](=O)[O-])cc2)c1 | 40.8% (inactive)

— PubChem BioAssay (NCI)
